Hit rate of the full screen: of about 48,000 compounds, about 13,000 (27%) showed an effect of 50% or more. This is one part of the list.
system: Wolbachia pipientis; experiment: Anti-Wolbachia Cell-Based Screen; type: functional; set-up: scale not given: in the data most compounds retested in dose-response had high values; conditions: 5 µM

Row | Structure (SMILES) | Percent Effect [%]
1 | CC(=O)N1CCCC2(CCN(Cc3ccc(Cl)c(C(F)(F)F)c3)C2)C1 (stereo not drawn) | 13.59
2 | CC(C(=O)N(Cc1ccc(C#N)cc1)CC(F)(F)F)S(C)(=O)=O (stereo not drawn) | -0.5778
3 | Cc1cc(C)cc(C(C)NC(=O)c2ccc(CS(C)(=O)=O)o2)c1 (stereo not drawn) | -2.298
4 | CCOC(=O)COc1cccc(NC(=O)C2COCCO2)c1 (stereo not drawn) | -0.4507
5 | CCc1cnc(C)nc1N(C)CCCc1cnn(C)c1 | 93.68
6 | CCS(=O)(=O)c1ncc(CN(C)Cc2ccccc2Cl)n1CCOC | 6.102
7 | CCc1cnc(C)nc1N1CCS(=O)(=O)CC1 | 16.32
8 | CC(=O)NCC(=O)N1CCN(C)c2ncccc2C1 | -12.03
9 | O=C(NCCCn1cccn1)C1(c2ccc(F)cc2)CC1 | -8.161
10 | Cc1ccc(C(=O)NC2CCN(C(=O)Nc3ccccn3)CC2)s1 | 106.5
11 | CN1CCOC(CNCc2nc(-c3ccccc3)cs2)C1 (stereo not drawn) | 5.622
12 | O=C(NCc1nc(C2CC2)no1)N1CCOC(c2cccc(F)c2)C1 (stereo not drawn) | -4.4
13 | O=C(c1cncs1)N1CCc2[nH]nc(Nc3ccccc3)c2C1 | 117.5
14 | CCC(CC)C(CNC(=O)Nc1cc(C)nn1C)N1CCOCC1 (stereo not drawn) | -3.913
15 | CCc1nccn1CC(=O)N1C[C@H]2CC[C@@H]1CN(C(=O)N(C)C)C2 | 6.839
16 | O=C(NCCN1CCOC1=O)c1ccc2sccc2c1 | -4.154
17 | CC(C)S(=O)(=O)C(C)C(=O)NCc1ccccc1OCc1ccccc1 (stereo not drawn) | 96.24
18 | O=C1CCc2cc(C(=O)NCc3ccc(-n4cncn4)nc3)ccc2N1 | -4.762
19 | CCCNC(=O)Cn1cc(-c2ccccc2)cn1 | 1.367
20 | CN1CCC2(CCN(c3ncc(F)cn3)CC2)C1=O.O=C(O)C(F)(F)F | 5.555
21 | COc1ccc(-c2cc(C3CCNCC3)ccn2)cc1.Cl | 126.8
22 | COc1ccc([C@@H]2CN(C(=O)CS(C)(=O)=O)C[C@H]2NC(C)=O)cc1 | -2.286
23 | O=C(c1csc(-c2cnccn2)n1)N1CCCC1Cn1cccn1 (stereo not drawn) | 125.1
24 | Cn1cc(CN2C[C@@H](NC(=O)c3cscn3)[C@H]3OCCC[C@H]32)cn1.O=C(O)C(F)(F)F.O=C(O)C(F)(F)F | -10.62
25 | CCc1nc(C)c(C(=O)N(C)Cc2cnc3ccccn23)o1 | -30.87
26 | NCC1CCN(c2nc(C3CCCC3)nc3c2CCNCC3)C1 (stereo not drawn) | 9.164

Row | Structure (SMILES) | Percent Effect [%]
27 | Cc1cc(NC(=O)Cn2cc(C#N)c(=O)c3cc(Br)ccc32)no1 | -1.057
28 | CCCOCCN1CCc2[nH]c(-c3ccccc3)nc2C1 | -7.69
29 | COc1coc(CN2CCCC3(CCC(=O)N(C4CC4)C3)C2)cc1=O (stereo not drawn) | 7.748
30 | O=C(O)CCCc1ccc2c(c1)CC(=O)N2 | -9.679
31 | CN1CC2(CCN(C(=O)Cc3ccc(O)c(F)c3)CC2)CC1=O | -5.557
32 | CCNC(=O)c1cnc(Sc2nccn2C)c(Cl)c1 | -8.333
33 | CCC(=O)Nc1ncn(Cc2cccnc2)n1 | 8.509
34 | CNc1ncc(CN(C)C(=O)CCc2[nH]nc3c2CCCC3)cn1 | 98.75
35 | CCC(CO)N(Cc1ccco1)Cc1c(C)nn(C)c1Cl (stereo not drawn) | 113.8
36 | Cc1cc(C)c(CNC(=O)NCCNc2cnccn2)c(=O)[nH]1 | 6.343
37 | COCCN1C(=O)CCC12CCCN(Cc1ccccc1F)C2.O=C(O)C(F)(F)F.O=C(O)C(F)(F)F (stereo not drawn) | -19.88
38 | CC1CN(C(=O)NCc2cnn(-c3ccc(F)cc3F)c2)CCO1 (stereo not drawn) | -3.691
39 | Cc1nc2c(c(NCCNC(=O)C(C)C)n1)Cc1ccccc1OC2 | 89.1
40 | Cc1ncnc2c1CCN(C(=O)CN(C)C)CC2.O=C(O)C(F)(F)F | -6.566
41 | CC(OCC1CC1)C(=O)Nc1nccn1Cc1ccccc1 (stereo not drawn) | -19.61
42 | CCC(NS(=O)(=O)N1CCOCC1)c1ccccc1OC (stereo not drawn) | -7.282
43 | Cc1ccc(-c2nnc(CN3CCN(c4ccccn4)CC3)o2)cc1 | 118.2
44 | O=C1C[C@@H]2CCN(Cc3ccccc3)C[C@@H]2CCN1C1CCCCC1 | -3.832
45 | Cc1ccc(-c2nc(CN3CCCC3Cn3cc(C)cn3)no2)cc1 (stereo not drawn) | 3.147
46 | C=Cn1cc(CN2CCN(CC3(c4ccccc4)CC3)CC2)c(C)n1 | 101.3
47 | c1csc(N2CCN(Cc3nnnn3C3CC3)CC2)n1 | -36.32
48 | CCOCc1ccccc1NC(=O)NCC(C)(O)c1cc(C)oc1C (stereo not drawn) | -7.22
49 | COc1cc(CN2CC[C@@H](N3CCCCCC3)[C@H](O)C2)cc(Cl)c1OC | 100.3
50 | CN(C)S(=O)(=O)NCc1nn(CCN2CCCC2)c(=O)c2ccccc12 | 91.81
51 | CCN(CC)Cc1cc(C(=O)N2CCC3(CC2)NCCNC3=O)c(C)o1 | -9.012
52 | COC(=O)CS(=O)(=O)CCC(=O)N1CCCC1c1ccsc1 (stereo not drawn) | 0.3686

Row | Structure (SMILES) | Percent Effect [%]
53 | CCCS(=O)(=O)N1CCO[C@H]2[C@@H](Oc3cccnc3)CC[C@@H]21.O=C(O)C(F)(F)F | 101.6
54 | Cn1nc(C2CCCNC2)c2c(C(=O)NC3CC3)cc(C3CC3)nc21 (stereo not drawn) | 121.4
55 | CC(C)=CCN1CC2(CCN(Cc3ncc[nH]3)CC2)CC1=O | -7.691
56 | CCCn1cc(C(=O)N2CCCC2(C)c2nc(C)cc(C)n2)cn1 (stereo not drawn) | 137.7
57 | CC(=O)N1Cc2ccccc2OC2(CCN(C(=O)C3CCOC3)CC2)C1 (stereo not drawn) | 188.7
58 | CN1CCN(C(=O)CCc2cc(Br)cs2)CC1 | -6.424
59 | Cc1ccsc1CNC(=O)Nc1ccn(CCN2CCOCC2)n1 | -52.79
60 | O=C(NC1COC2(CCN(Cc3ccccn3)CC2)C1)c1ccccn1.O=C(O)C(F)(F)F (stereo not drawn) | -3.603
61 | CCC1CN(CC(=O)NC2(C#N)CCCC2)CCN1CCOC (stereo not drawn) | 2.566
62 | COCCS(=O)(=O)NC(C)c1ccc(-n2nc(C)cc2C)cc1 (stereo not drawn) | -14.21
63 | CCn1ccnc1CN(C)c1cc(C2CC2)ncn1 | 1.234
64 | Cc1noc(CCCC(=O)NC(C)c2cn(-c3ccccc3)nn2)n1 (stereo not drawn) | -6.671
65 | CCOc1ncccc1CNS(=O)(=O)N1CCOCC1 | -0.8612
66 | CC(C)=CCNC1CCCN(c2ccc(C)nn2)C1 (stereo not drawn) | -19.9
67 | COc1ccc(Oc2cc(CN)ccn2)cc1 | 98.96
68 | CN1CCN(C[C@H]2OC[C@@H]3CCN(C(=O)c4cnccn4)C[C@@H]32)CC1.O=C(O)C(F)(F)F.O=C(O)C(F)(F)F | -7.535
69 | NC(=O)C1CCN(S(=O)(=O)c2cnn(-c3ccccc3)c2)C1 (stereo not drawn) | -1.203
70 | Cc1ccc(=O)n(CC(=O)N(C)Cc2csc(-c3cccs3)n2)n1 | -12.57
71 | COCCC(=O)N1CCCC1c1nc(C)c2c(n1)N(C)C(=O)CC2 (stereo not drawn) | 147.7
72 | c1cc(-c2noc(-c3cc(C4CC4)[nH]n3)n2)cc(N2CCCCC2)n1 | -19.77
73 | Fc1cnc(N2CCN(Cc3ccc(-c4cc[nH]n4)o3)CC2)nc1 | 10.27
74 | COCc1cccc(C(=O)N(C)Cc2ncc(C)c(OC)c2C)c1 | 6.137
75 | CC(C)c1nccn1CCn1cnc2ccsc2c1=O | 2.985
76 | Cc1ccc(OCCC(=O)N2CCCC(n3nc(C)nc3C)C2)cc1 (stereo not drawn) | 93.22
77 | COCCN1CCC(CN(Cc2ccncc2)C2CCCCC2)CC1 | -7.976
78 | NC(=O)[C@@H]1Cc2ccccc2CN1CCC(=O)N1CCOCC1 | 8.62

Row | Structure (SMILES) | Percent Effect [%]
79 | CN(C)CCn1c2c(ccc1=O)CC(NCc1cnn(C)c1)CC2.O=C(O)C(F)(F)F.O=C(O)C(F)(F)F (stereo not drawn) | 92.68
80 | Cc1ccc(CN2C[C@@H]3C[C@H](C(=O)NCC4CC4)N(C)[C@@H]3C2)o1.O=C(O)C(F)(F)F.O=C(O)C(F)(F)F | 102.8
81 | COc1ccc(C(=O)N2CCC(Nc3cccnn3)CC2)cn1 | 104
82 | O=C(N1CCOCC1)N1CC[C@@](O)(c2ccccc2)[C@H]2CCCC[C@@H]21 | 4.203
83 | Cc1ncc2c(n1)CN(CC1CCCCO1)CC2 (stereo not drawn) | 1.379
84 | COc1ccc(S(=O)(=O)NC(=O)C(C)OC)c(OC)c1 (stereo not drawn) | 36.91
85 | CC(C)C(=O)Nc1cccc(CNC(=O)CSCc2ccccn2)c1 | 119.7
86 | CN1CC(C(=O)NCCc2ccc(Br)cc2F)CC1=O (stereo not drawn) | 108.1
87 | Cn1cc(CN2C[C@@H]3COC[C@]3(C(=O)NCCc3ccccc3)C2)cn1.O=C(O)C(F)(F)F | 92.46
88 | Cc1cccc(-c2nnc(C(C)N3CCn4c(C)nnc4C3)o2)c1 (stereo not drawn) | 3.143
89 | Cc1nc(C)n(CC2CCCN2CC(=O)NCc2ccco2)n1 (stereo not drawn) | -10.96
90 | Cn1nnc2c1CCN(Cc1ccncc1)C2COCc1ccccc1.O=C(O)C(F)(F)F.O=C(O)C(F)(F)F (stereo not drawn) | 7.235
91 | OCC(CO)Nc1ccc2c(Cl)ccc(Cl)c2n1 | 1.659
92 | COc1cc2ccn(CCS(C)(=O)=O)c(=O)c2cc1F | 3.704
93 | CCN(CC(=O)NC(C)C)S(=O)(=O)N1CCCC(C)C1 (stereo not drawn) | -4.686
94 | CC(c1ccco1)N(C(=O)CNc1ccc(C#N)cc1)C1CC1 (stereo not drawn) | -9.874
95 | CC(C)Oc1ccc(C(=O)N2CCCC2c2cnn(C)c2)cn1 (stereo not drawn) | 97.67
96 | O=C(CCc1ccccc1)N1CCn2cc(CN3CCCC3)nc2C1 | 5.739
97 | COCCN(CCOC)Cc1nc2c(cnn2C)c(=O)[nH]1 | 107.8
98 | CN(C)C(=O)N1CCN(CCCc2ccccc2)[C@H]2CS(=O)(=O)C[C@H]21 | -9.893
99 | O=C(Nc1cncc(Br)c1O)c1ccon1 | -9.076
100 | CCc1n[nH]c(C2CN(CCc3cccs3)CCO2)n1 (stereo not drawn) | 2.973
101 | Cc1nn(CC(C)C)c(N(C)C)c1CNCCC(=O)NC(C)C | -6.967
102 | Cc1ccccc1N1CCN(C(=O)c2ccc[nH]2)C(C)C1 (stereo not drawn) | -11.11
103 | Br.Cc1ccc(OCCSC2=NCCN2)cc1 | 1.775
